# Measurements taken from the supplement of paper PMC4466140.
# Assays:
# Assay in all cases: SPOT peptide array binding signal intensity (averaged, normalized) (arbitrary units (background-subtracted, floor 0; scale differs between SH3 domains)); higher = stronger binding of the SH3 domain to the peptide
# AgAbp1 = target: AgAbp1
# In short: (§1)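 Peptides were synthetic 15-mers on cellulose membranes, with every cysteine replaced by serine. They were incubated overnight at 4°C with GST-SH3 domains from four yeast species at 10 μg/ml in TBS-based blocking buffer. Binding signal, the replicate-averaged normalized and background-subtracted spot intensity, is in arbitrary units that differ between domains.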
# AgBbc1 = target: AgBbc1
# In short: as §1
# AgBem1-D1 = target: AgBem1-D1
# In short: as §1
# AgBzz1-D1 = target: AgBzz1-D1
# In short: as §1
# AgBzz1-D2 = target: AgBzz1-D2
# In short: as §1
# AgCyk3 = target: AgCyk3
# In short: as §1
# AgFus1 = target: AgFus1
# In short: as §1
# AgHof1 = target: AgHof1
# In short: as §1
# AgHse1 = target: AgHse1
# In short: as §1
# AgLsb1 = target: AgLsb1
# In short: as §1
# AgLsb4 = target: AgLsb4
# In short: as §1
# AgMyo5 = target: AgMyo5
# In short: as §1
# AgNbp2 = target: AgNbp2
# In short: as §1
# AgRvs167 = target: AgRvs167
# In short: as §1
# AgSho1 = target: AgSho1
# In short: as §1
# AgSla1-D1-D2 = target: AgSla1-D1-D2
# In short: as §1
# AgSla1-D3 = target: AgSla1-D3
# In short: as §1
# CaAbp1-D1 = target: CaAbp1-D1
# In short: as §1
# CaAbp1-D2 = target: CaAbp1-D2
# In short: as §1
# CaBbc1 = target: CaBbc1
# In short: as §1
# CaBem1-D1 = target: CaBem1-D1
# In short: as §1
# CaBzz1-D1 = target: CaBzz1-D1
# In short: as §1
# CaBzz1-D2 = target: CaBzz1-D2
# In short: as §1
# CaCyk3 = target: CaCyk3
# In short: as §1
# CaFus1 = target: CaFus1
# In short: as §1
# CaHof1 = target: CaHof1
# In short: as §1
# CaHse1 = target: CaHse1
# In short: as §1
# CaLsb1 = target: CaLsb1
# In short: as §1
# CaLsb4 = target: CaLsb4
# In short: as §1
# CaMyo5 = target: CaMyo5
# In short: as §1
# CaNbp2 = target: CaNbp2
# In short: as §1
# CaRvs167 = target: CaRvs167
# In short: as §1
# CaRvs167-3 = target: CaRvs167-3
# In short: as §1
# CaSho1 = target: CaSho1
# In short: as §1
# CaSla1-D1-D2 = target: CaSla1-D1-D2
# In short: as §1
# CaSla1-D3 = target: CaSla1-D3
# In short: as §1
# ScAbp1 = target: ScAbp1
# In short: as §1
# ScBbc1 = target: ScBbc1
# In short: as §1
# ScBem1-D1 = target: ScBem1-D1
# In short: as §1
# ScBzz1-D1 = target: ScBzz1-D1
# In short: as §1
# ScBzz1-D2 = target: ScBzz1-D2
# In short: as §1
# ScCyk3 = target: ScCyk3
# In short: as §1
# ScFus1 = target: ScFus1
# In short: as §1
# ScHof1 = target: ScHof1
# In short: as §1
# ScHse1 = target: ScHse1
# In short: as §1
# ScLsb1 = target: ScLsb1
# In short: as §1
# ScLsb2 = target: ScLsb2
# In short: as §1
# ScLsb3 = target: ScLsb3
# In short: as §1
# ScLsb4 = target: ScLsb4
# In short: as §1
# ScMyo3 = target: ScMyo3
# In short: as §1
# ScMyo5 = target: ScMyo5
# In short: as §1
# ScNbp2 = target: ScNbp2
# In short: as §1
# ScPex13 = target: ScPex13
# In short: as §1
# ScRvs167 = target: ScRvs167
# In short: as §1
# ScSho1 = target: ScSho1
# In short: as §1
# ScSla1-D1-D2 = target: ScSla1-D1-D2
# In short: as §1
# ScSla1-D3 = target: ScSla1-D3
# In short: as §1
# SpAbp1-D1 = target: SpAbp1-D1
# In short: as §1
# SpBbc1 = target: SpBbc1
# In short: as §1
# SpBzz1-D1 = target: SpBzz1-D1
# In short: as §1
# SpBzz1-D2 = target: SpBzz1-D2
# In short: as §1
# SpCyk3 = target: SpCyk3
# In short: as §1
# SpHof1 = target: SpHof1
# In short: as §1
# SpHof1-2 = target: SpHof1-2
# In short: as §1
# SpHof1-3 = target: SpHof1-3
# In short: as §1
# SpHse1 = target: SpHse1
# In short: as §1
# SpLsb1 = target: SpLsb1
# In short: as §1
# SpLsb4 = target: SpLsb4
# In short: as §1
# SpMyo1 = target: SpMyo1
# In short: as §1
# SpNbp2 = target: SpNbp2
# In short: as §1
# SpPex13 = target: SpPex13
# In short: as §1
# SpRvs167 = target: SpRvs167
# In short: as §1
# SpSla1-D1-D2 = target: SpSla1-D1-D2
# In short: as §1
# SpSla1-D3 = target: SpSla1-D3
# In short: as §1
binder,measurement,setting,value
VAPPPLPNRQLPNLD,SPOT peptide array binding signal intensity,AgAbp1,1.5
same,SPOT peptide array binding signal intensity,AgBbc1,45.5
same,SPOT peptide array binding signal intensity,AgBem1-D1,16
same,SPOT peptide array binding signal intensity,AgBzz1-D1,3
same,SPOT peptide array binding signal intensity,AgBzz1-D2,≤ 0
same,SPOT peptide array binding signal intensity,AgCyk3,≤ 0
same,SPOT peptide array binding signal intensity,AgFus1,≤ 0
same,SPOT peptide array binding signal intensity,AgHof1,247
same,SPOT peptide array binding signal intensity,AgHse1,51
same,SPOT peptide array binding signal intensity,AgLsb1,693
same,SPOT peptide array binding signal intensity,AgLsb4,5100
same,SPOT peptide array binding signal intensity,AgMyo5,364
same,SPOT peptide array binding signal intensity,AgNbp2,≤ 0
same,SPOT peptide array binding signal intensity,AgRvs167,952
same,SPOT peptide array binding signal intensity,AgSho1,≤ 0
same,SPOT peptide array binding signal intensity,AgSla1-D1-D2,1.5
same,SPOT peptide array binding signal intensity,AgSla1-D3,≤ 0
same,SPOT peptide array binding signal intensity,CaAbp1-D1,≤ 0
same,SPOT peptide array binding signal intensity,CaAbp1-D2,5
same,SPOT peptide array binding signal intensity,CaBbc1,252
same,SPOT peptide array binding signal intensity,CaBem1-D1,≤ 0
same,SPOT peptide array binding signal intensity,CaBzz1-D1,14
same,SPOT peptide array binding signal intensity,CaBzz1-D2,4
same,SPOT peptide array binding signal intensity,CaCyk3,1
same,SPOT peptide array binding signal intensity,CaFus1,≤ 0
same,SPOT peptide array binding signal intensity,CaHof1,2
same,SPOT peptide array binding signal intensity,CaHse1,569
same,SPOT peptide array binding signal intensity,CaLsb1,3.25
same,SPOT peptide array binding signal intensity,CaLsb4,4840
same,SPOT peptide array binding signal intensity,CaMyo5,2.5
same,SPOT peptide array binding signal intensity,CaNbp2,28.5
same,SPOT peptide array binding signal intensity,CaRvs167,3100
same,SPOT peptide array binding signal intensity,CaRvs167-3,≤ 0
same,SPOT peptide array binding signal intensity,CaSho1,≤ 0
same,SPOT peptide array binding signal intensity,CaSla1-D1-D2,≤ 0
same,SPOT peptide array binding signal intensity,CaSla1-D3,≤ 0
same,SPOT peptide array binding signal intensity,ScAbp1,2
same,SPOT peptide array binding signal intensity,ScBbc1,≤ 0
same,SPOT peptide array binding signal intensity,ScBem1-D1,≤ 0
same,SPOT peptide array binding signal intensity,ScBzz1-D1,3.5
same,SPOT peptide array binding signal intensity,ScBzz1-D2,≤ 0
same,SPOT peptide array binding signal intensity,ScCyk3,≤ 0
same,SPOT peptide array binding signal intensity,ScFus1,≤ 0
same,SPOT peptide array binding signal intensity,ScHof1,39.2
same,SPOT peptide array binding signal intensity,ScHse1,10.5
same,SPOT peptide array binding signal intensity,ScLsb1,1610
same,SPOT peptide array binding signal intensity,ScLsb2,203
same,SPOT peptide array binding signal intensity,ScLsb3,8010
same,SPOT peptide array binding signal intensity,ScLsb4,4010
same,SPOT peptide array binding signal intensity,ScMyo3,321
same,SPOT peptide array binding signal intensity,ScMyo5,208
same,SPOT peptide array binding signal intensity,ScNbp2,≤ 0
same,SPOT peptide array binding signal intensity,ScPex13,1660
same,SPOT peptide array binding signal intensity,ScRvs167,2740
same,SPOT peptide array binding signal intensity,ScSho1,≤ 0
same,SPOT peptide array binding signal intensity,ScSla1-D1-D2,≤ 0
same,SPOT peptide array binding signal intensity,ScSla1-D3,≤ 0
same,SPOT peptide array binding signal intensity,SpAbp1-D1,8
same,SPOT peptide array binding signal intensity,SpBbc1,≤ 0
same,SPOT peptide array binding signal intensity,SpBzz1-D1,176
same,SPOT peptide array binding signal intensity,SpBzz1-D2,≤ 0
same,SPOT peptide array binding signal intensity,SpCyk3,5
same,SPOT peptide array binding signal intensity,SpHof1,≤ 0
same,SPOT peptide array binding signal intensity,SpHof1-2,11.5
same,SPOT peptide array binding signal intensity,SpHof1-3,31
same,SPOT peptide array binding signal intensity,SpHse1,71.5
same,SPOT peptide array binding signal intensity,SpLsb1,1020
same,SPOT peptide array binding signal intensity,SpLsb4,5980
same,SPOT peptide array binding signal intensity,SpMyo1,461
same,SPOT peptide array binding signal intensity,SpNbp2,≤ 0
same,SPOT peptide array binding signal intensity,SpPex13,≤ 0
same,SPOT peptide array binding signal intensity,SpRvs167,3250
same,SPOT peptide array binding signal intensity,SpSla1-D1-D2,≤ 0
same,SPOT peptide array binding signal intensity,SpSla1-D3,≤ 0
ILARAILTIPRVLDK,SPOT peptide array binding signal intensity,CaNbp2,290
same,SPOT peptide array binding signal intensity,CaRvs167,99.3
same,SPOT peptide array binding signal intensity,CaRvs167-3,854
same,SPOT peptide array binding signal intensity,CaSho1,1420
same,SPOT peptide array binding signal intensity,CaSla1-D1-D2,15
same,SPOT peptide array binding signal intensity,CaSla1-D3,118
same,SPOT peptide array binding signal intensity,ScAbp1,6
same,SPOT peptide array binding signal intensity,ScBbc1,3.5
same,SPOT peptide array binding signal intensity,ScBem1-D1,8
same,SPOT peptide array binding signal intensity,ScBzz1-D1,41.5
same,SPOT peptide array binding signal intensity,ScBzz1-D2,299
same,SPOT peptide array binding signal intensity,ScCyk3,70
same,SPOT peptide array binding signal intensity,ScFus1,1530
same,SPOT peptide array binding signal intensity,ScHof1,0.5
same,SPOT peptide array binding signal intensity,ScHse1,1470
same,SPOT peptide array binding signal intensity,ScLsb1,11.5
same,SPOT peptide array binding signal intensity,ScLsb2,55
same,SPOT peptide array binding signal intensity,ScLsb3,117
same,SPOT peptide array binding signal intensity,ScLsb4,5
same,SPOT peptide array binding signal intensity,ScMyo3,≤ 0
same,SPOT peptide array binding signal intensity,ScMyo5,≤ 0
same,SPOT peptide array binding signal intensity,ScNbp2,305
same,SPOT peptide array binding signal intensity,ScPex13,59.2
same,SPOT peptide array binding signal intensity,ScRvs167,4.83
same,SPOT peptide array binding signal intensity,ScSho1,1560
same,SPOT peptide array binding signal intensity,ScSla1-D1-D2,145
same,SPOT peptide array binding signal intensity,ScSla1-D3,18
same,SPOT peptide array binding signal intensity,SpAbp1-D1,7.5
same,SPOT peptide array binding signal intensity,SpBbc1,56.5
same,SPOT peptide array binding signal intensity,SpBzz1-D1,553
same,SPOT peptide array binding signal intensity,SpBzz1-D2,1.5
same,SPOT peptide array binding signal intensity,SpCyk3,8.5
same,SPOT peptide array binding signal intensity,SpHof1,82.2
same,SPOT peptide array binding signal intensity,SpHof1-2,8.5
same,SPOT peptide array binding signal intensity,SpHof1-3,158
same,SPOT peptide array binding signal intensity,SpHse1,613
same,SPOT peptide array binding signal intensity,SpLsb1,2.25
same,SPOT peptide array binding signal intensity,SpLsb4,42
same,SPOT peptide array binding signal intensity,SpMyo1,1.5
same,SPOT peptide array binding signal intensity,SpNbp2,207
same,SPOT peptide array binding signal intensity,SpPex13,131
same,SPOT peptide array binding signal intensity,SpRvs167,39.2
same,SPOT peptide array binding signal intensity,SpSla1-D1-D2,≤ 0
same,SPOT peptide array binding signal intensity,SpSla1-D3,10
